Among the data in ChEMBL document CHEMBL3433997, “St. Jude Leishmania screening dataset” (2016) are inhibition values, retold here.

Holding throughout (assay type): functional
Experiment [1] concerns the target Solute carrier family 2, facilitated glucose transporter member 1 (Homo sapiens) (UniProt P11166). Put plainly: ST_JUDE_LEISH: Cytotoxicity at 2uM final concentration against transgenic Leishmania Mexicana promastigotes LmGLUT1 that are glucose transport deficient and complemented with the human glucose transporter GLUT1. Activity is measured by DNA content using SYBR green in vitro.

For experiment [2], the target named is Hexose transporter 1 (Plasmodium falciparum) (UniProt O97467). Put plainly: ST_JUDE_LEISH: Cytotoxicity at 2uM final concentration against transgenic Leishmania Mexicana promastigotes LmPfHT that are glucose transport deficient and complemented with the Plasmodium falciparum hexose transporter. Activity is measured by DNA content using SYBR green in vitro.

In experiment [3] the target is Glucose transporter (Leishmania mexicana) (UniProt O61059). The experiment is described as follows: ST_JUDE_LEISH: Cytotoxicity at 2uM final concentration against transgenic Leishmania Mexicana promastigotes LmGT2 that are glucose transport deficient and complemented with the L. Mexicana glucose transporter 2. Activity is measured by DNA content using SYBR green in vitro.

Solute carrier family 2, facilitated glucose transporter member 1 (Homo sapiens), sequence (P11166 whole entry): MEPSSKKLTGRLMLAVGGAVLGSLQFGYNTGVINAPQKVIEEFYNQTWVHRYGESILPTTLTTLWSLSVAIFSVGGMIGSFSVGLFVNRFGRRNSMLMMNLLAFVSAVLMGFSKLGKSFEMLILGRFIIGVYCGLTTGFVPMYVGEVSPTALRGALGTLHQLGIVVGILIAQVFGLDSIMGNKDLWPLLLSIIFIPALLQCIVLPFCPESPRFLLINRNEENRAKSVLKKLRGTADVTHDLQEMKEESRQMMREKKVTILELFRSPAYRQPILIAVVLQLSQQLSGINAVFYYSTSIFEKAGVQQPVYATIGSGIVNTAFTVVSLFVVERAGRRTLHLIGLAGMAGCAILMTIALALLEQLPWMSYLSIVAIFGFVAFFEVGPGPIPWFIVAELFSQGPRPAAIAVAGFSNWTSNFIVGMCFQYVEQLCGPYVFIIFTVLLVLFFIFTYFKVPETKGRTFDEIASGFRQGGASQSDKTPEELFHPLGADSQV

On to `Cc1nc(-c2ccccc2)nc(N2CCN(C(=O)c3ccco3)CC2)c1Cc1ccccc1F`, for which the inhibition came out at 7.73% in experiment [1], 9.03% in experiment [2] and 7.76% in experiment [3].

As for `Cc1cc(N[C@@H](CC(C)C)C(=O)NC2CCCC2)nc(NCC2CCCCC2)n1`, the inhibition amounted to 3.95% in experiment [1], 3.89% in experiment [2] and 0.25% in experiment [3].

For `Cc1ccc(C2(C)CC(C)(C)N(C(=O)COc3ccc4ccccc4c3)c3ccccc32)cc1` (stereo not given), the inhibition in experiment [1] is -1.77%; in experiment [2], -1.69%; in experiment [3], 1.03%.

On to `OC(COc1ccccc1-c1nc2ccccc2o1)CN1CCCN(CCc2ccccc2)CC1` (stereo not given), for which the inhibition in experiment [1] was -0.28%; in experiment [2] it was -1.19%; in experiment [3], -0.36%.

On to `N#Cc1ccc(N/C(=N\c2ccccc2Cl)NC2CCN(Cc3ccccc3)CC2)c(O)c1`, for which the inhibition turned out to be 2.09% in experiment [1], 2.49% in experiment [2] and 0.29% in experiment [3].

For the molecule `CN(C)CCC1CCN(CCS(=O)(=O)c2cccc(Nc3ccc(-c4ccsc4)cn3)c2)CC1`, the results for the inhibition in experiment [1], in experiment [2] and in experiment [3] were -0.36%, 0.82% and 1.59%, respectively.

With `COc1ccc(CN2CCC(CNCCc3ccccc3Oc3ccccc3)CC2)cc1`, the inhibition in experiment [1] is -1.06%; in experiment [2] it was -1.31%; in experiment [3], -2.59%.

Turning to `N#Cc1cccc(NC(=O)NC2CCN(CCCCCNC(=O)C3CC3c3ccc(Cl)c(Cl)c3)CC2)c1` (stereo not given), the inhibition was 0.56% in experiment [1], 0.42% in experiment [2] and 1.85% in experiment [3].

For `O=C(Nc1ccc([N+](=O)[O-])cc1Cl)c1cc2ccccc2cc1O`, the figures for the inhibition in experiment [1], in experiment [2] and in experiment [3] were 0.6%, 1.59% and 1.3%, respectively.

`O=C(Nc1ccc(-c2ccccc2)cc1)Nc1ccc2c(c1)CCNCC2`: the inhibition in experiment [1] was -2.5%; in experiment [2], 0.46%; in experiment [3], -3.69%.

For `C=CC[C@H](C[C@H](O)[C@H](Cc1ccccc1)NC(=O)c1ccc(-n2cccn2)cc1)C(=O)NC1CCCCC1`, the inhibition in experiment [1] was 9.63%; in experiment [2] it was 9.73%; in experiment [3], 9.59%.

`Cc1cccc2nc(-c3ccc(-c4cccc(CN5CCCCC5)c4)s3)[nH]c12`: the inhibition stood at 5.63% in experiment [1], 5.12% in experiment [2] and 1.81% in experiment [3].

Turning to `CCOc1c(CNCCCNc2cc(O)c3ccccc3n2)cc(I)cc1OC`, the inhibition in experiment [1] is -0.3%; in experiment [2] it was -1.22%; in experiment [3], 1.41%.

As to `COc1cc2c(cc1S(=O)(=O)c1ccc(NC(=O)Nc3ccc(F)cc3)cc1)CCN(C)CC2`, the inhibition in experiment [1] was 3.01%; in experiment [2] it was 2.22%; in experiment [3], 3.04%.

For `O=C(c1ccc(Br)o1)N1N=C(c2cccs2)CC1c1ccc(Br)cc1` (stereo not given), the inhibition in experiment [1] amounted to 5.77%; in experiment [2], 7.79%; in experiment [3], 3.94%.

With `Cc1cccc2nc(-c3ccc(-c4cccc(NC(=O)Nc5ccc(Cl)cc5)c4)s3)[nH]c12`, the inhibition came out at 3.96% in experiment [1], 3.55% in experiment [2] and 3.01% in experiment [3].

On to `COCc1cccc(-c2cc(-c3ccc(S(C)(=O)=O)cc3)cnc2N)c1`, for which the inhibition is -0.03% in experiment [1], -0.46% in experiment [2] and -5.63% in experiment [3].

For the molecule `CCCCc1cc(N2CCC(NC(C)=O)C2)nc(Nc2ccc(C)cc2)n1` (stereo not given), the results for the inhibition in experiment [1], in experiment [2] and in experiment [3] were 10.9%, 2.45% and 5.78%, respectively.

With `CC(C)S(=O)(=O)N1CCN(Cc2ccc3c(c2)nc(NC(=O)c2ccsc2)n3C[C@H](O)c2ccccc2)CC1`, the inhibition in experiment [1] is 2.63%; in experiment [2] it was 1%; in experiment [3], -0.17%.

For `CC(C)CNC(=O)c1cncc(-c2ccc(CNCCCc3ccccc3)cc2)c1`, the inhibition in experiment [1] is 0.94%; in experiment [2] it was -0.91%; in experiment [3], -0.55%.

Consider `COc1ccc(CCc2ccc(-c3c(C)[nH]c(C)c(Cl)c3=O)cc2)cc1`, for which the inhibition in experiment [1] was determined as 2.55%; in experiment [2], 3.51%; in experiment [3], 1.05%.

For `Cc1nc(-c2ccc(C#N)cc2)sc1C(=O)NCCCCN1CCC(c2ccc3c(c2OCCO)CCCC3)CC1`, the inhibition worked out at 6.87% in experiment [1], 6.02% in experiment [2] and 3.7% in experiment [3].

For `Cc1cccc2nc(-c3ccc(-c4cccc(C(=O)N5CCCCC5C(C)O)c4)s3)[nH]c12` (stereo not given), the inhibition in experiment [1] worked out at 1.3%; in experiment [2], 2.52%; in experiment [3], 3.46%.

With `CC1CCCN1Cc1ccc(-c2ccc3c(=O)cc(CCc4cccc(F)c4F)n(CC(=O)N(C)Cc4ccc(-c5ccc(C(F)(F)F)cc5)cc4)c3n2)cc1` (stereo not given), the inhibition was -0.63% in experiment [1], -4.81% in experiment [2] and 10.4% in experiment [3].

For `Cc1ccc(NC(=O)Nc2ccccc2)cc1-c1ccc(C(=O)Nc2ccncc2)cc1`, the inhibition in experiment [1] amounted to 9.17%; in experiment [2] it was 7.89%; in experiment [3] it was 9%.

As for `CCCCCCN1CCCN(Cc2ccc(C(=O)Nc3ccc(C(C)C)cc3)cc2)CC1`, the inhibition was determined as 5.84% in experiment [1], 7.26% in experiment [2] and 4.28% in experiment [3].

For the molecule `CCc1c(CCNCCCCCCNC(C)Cc2ccc3c(c2CC)OCO3)ccc(OC)c1OC` (stereo not given), the inhibition in experiment [1] turned out to be 4.49%; in experiment [2], 3.47%; in experiment [3], 1.99%.

As for `CCOC(=O)c1ccc(COc2ccc(C)nc2)cc1`, the inhibition in experiment [1] is -1.54%; in experiment [2], -0.85%; in experiment [3], 0.17%.

In the case of `CCn1c(-c2nonc2N)nc2c(-c3cccc(NC(=O)Nc4ccc(Cl)cc4)c3)ncc(OCCCN)c21`, the inhibition in experiment [1] was 1.03%; in experiment [2] it was 0.62%; in experiment [3], 1.46%.

Turning to `CC(C)N(Cc1ccc(-c2ccc(C(F)(F)F)cc2)cc1)C(=O)Cn1c(SCc2cccc(F)c2F)cc(=O)c2cc(CN3CCCCC3)ccc21`, the inhibition was found to be 2.18% in experiment [1], 1.78% in experiment [2] and 3.27% in experiment [3].

As for `Cc1c(CC(=O)NCCC2CCN(CCCCCNC(=O)/C=C/c3ccc(Cl)c(Cl)c3)CC2)sc2ccc(Cl)cc12`, the inhibition in experiment [1] is 4.42%; in experiment [2], 5.42%; in experiment [3], 6.13%.

Consider `COc1cccc(C2CCCN(CCCCNC(=O)c3ccc(NC(=O)c4ccc(Cl)cc4)cc3)C2)c1` (stereo not given), for which the inhibition in experiment [1] turned out to be 2.97%; in experiment [2], 4.25%; in experiment [3], 3.02%.

In the case of `N#Cc1cc([N+](=O)[O-])ccc1-n1nc(-c2cccc(Cl)c2)n(Cc2ccco2)c1=S`, the inhibition is 1.94% in experiment [1], 1.56% in experiment [2] and -3.52% in experiment [3].

Take `CCN(CC)CCCN(C(=O)Nc1c(Cl)cncc1Cl)c1nc(-c2ccc(F)cc2)cs1`: the inhibition in experiment [1] is 2.47%; in experiment [2], 2.42%; in experiment [3], 3.83%.

With `Cc1cccc2nc(-c3cccc(-c4cccc(NC(=O)CNC(=O)c5ccc(O)cc5)c4)c3)[nH]c12`, the inhibition in experiment [1] was 0.25%; in experiment [2], -0.56%; in experiment [3], -0.5%.

As a reminder, the inhibition is the relative decrease from the control value, in per cent.
